Experimental data taken from PubChem BioAssay AID588689 (Southern Research Specialized Biocontainment Screening …, 2011).
About 1,000 (0.29%) of roughly 340,000 compounds were called active. Cut-off read from the data, not from the text of the source: inconclusive = inhibition above about 29% without an active follow-up result; inactive = below that. These entries were drawn from the full list. Potency and affinity values are given separately.

Target: Genome polyprotein (Dengue virus type 2 (strain 16681-PDK53)) (UniProt P29991)
Assay: flavivirus cap methylation enzyme inhibition – biochemical, confirmation dose response, primary screen (AID 588689)
Conditions: Dengue-2 NS5 methyltransferase capping enzyme assay, at 25 µM, stronger effect = higher value
[1] = measured here: pilot screen replicate inhibition

CCOC(=O)CN1C(=O)N[C@@H](c2cccs2)C(C(=O)OC)=C1C
inhibition: -0.8% (inactive)

Cn1ccnc1C(=O)c1cc(SCC(=O)NC2CC2)nc2ccccc12
inhibition: 0.73% (inactive)

O=C(NCc1nnnn1-c1ccc(F)cc1)c1cc2ccccc2o1
inhibition: 9.89% (inactive)

CCCCCCCCN1[C@@H](CC(=O)OCC)c2cc(C(F)(F)F)ccc2S1(=O)=O
inhibition: -6.14% (inactive)

CC(C)COc1cccc(C(=O)N(C)CC(=O)Nc2cccc3ccccc23)c1
inhibition: -6.94% (inactive)

Cc1cccc(CC(=O)Nc2ccon2)c1
inhibition: -7.18% (inactive) | inhibition [1]: 1.51%

NS(=O)(=O)c1ccc(N/N=C/c2ccccc2C(=O)O)c([N+](=O)[O-])c1
inhibition: 4.52% (inactive)

NS(=O)(=O)c1ccc(N/N=C/c2ccc(O)cc2O)c([N+](=O)[O-])c1
inhibition: 27.2% (inactive)

O=[N+]([O-])c1ccc(N/N=C/c2cccc(O)c2O)c(S(=O)(=O)N2CCOCC2)c1
inhibition: 6.18% (inactive)

COc1cc(/C=N/Nc2ccc([N+](=O)[O-])cc2S(=O)(=O)N2CCOCC2)cc(OC)c1OC
inhibition: -2.58% (inactive)

Cc1c(OCC(=O)N2CCC(C(N)=O)CC2)ccc2c3c(c(=O)oc12)CCCC3
inhibition: -4.35% (inactive)

CCOCCCNC(=O)CCc1nnc2n(CCC(C)C)c(=O)c3ccccc3n12
inhibition: -4.57% (inactive)

CCOc1cc(NC(=S)NCCCN2CCOCC2)c(OCC)cc1NC(=O)C1CCCCC1
inhibition: -10.9% (inactive)

O=C(O)CCCc1ccc2c(c1)CCc1ccccc1-2
inhibition: -0.8% (inactive)

CC(=O)Nc1ccc2c(c1)CCc1ccccc1-2
inhibition: -9.7% (inactive)

CCN(CC(=O)NCc1cccs1)S(=O)(=O)c1ccccc1Cl
inhibition: 0% (inactive)

O=C(NCc1ccncc1)C(=O)NCC1OCCN1S(=O)(=O)c1ccc(F)cc1 (centres undefined)
inhibition: -3.87% (inactive)

CCC(COC(C)=O)Nc1nc2c([nH]1)c(=O)n(C)c(=O)n2C (centres undefined)
inhibition: 9.2% (inactive)

COC(=O)c1sc2ccccc2c1N
inhibition: -9.74% (inactive)

COC(=O)C1=C(C(=O)OC)C(c2cc([N+](=O)[O-])ccc2O)c2sc(=O)[nH]c2S1 (centres undefined)
inhibition: -1.58% (inactive)

COC(=O)C1=C(C(=O)OC)C(c2ccc(OC)c(OC)c2)c2sc(=O)[nH]c2S1 (centres undefined)
inhibition: 18% (inactive)

COC(=O)c1cc(OC)nc2ccc(Br)cc12
inhibition: 4.64% (inactive)

Cc1ccnc(NC(=O)C2CCCN(c3ncnc4c3nc3n4CCCCC3)C2)c1 (centres undefined)
inhibition: 0.45% (inactive)

COc1cc(/C=N/N=C2/NC(=O)C(CC(=O)O)S2)ccc1OCc1ccc(Cl)cc1 (centres undefined)
inhibition: 16.7% (inactive)

COc1cc(/C=N/NC(=O)CC2(C)OCCCO2)ccc1OCc1ccc(Cl)cc1Cl
inhibition: -4.47% (inactive)

COc1ccc(/C=N/N=C2/NC(=O)C(CC(=O)O)S2)cc1OCc1ccccc1Cl (centres undefined)
inhibition: 17.8% (inactive)

COc1ccc(/C=N/N=C2/NC(=O)C(CC(=O)O)S2)cc1OCc1ccc(Cl)cc1 (centres undefined)
inhibition: 13.3% (inactive)

CCOc1cc(/C=N/N=C2/NC(=O)C(CC(=O)O)S2)ccc1OCc1ccc(Cl)cc1Cl (centres undefined)
inhibition: 25.1% (inactive)

CCOc1cc(/C=N/NC(=O)CSc2nnc(C)s2)ccc1OCc1ccccc1Cl
inhibition: 8.09% (inactive)

O=C1CCc2nc3ccccc3c(=O)n2N1
inhibition: -1.38% (inactive)

COc1cccc(C(CNc2ccc(S(=O)(=O)N3CCN(C)CC3)cc2[N+](=O)[O-])N(C)C)c1 (centres undefined)
inhibition: 2.89% (inactive)

Cc1onc(-c2c(F)cccc2Cl)c1C(=O)NNC(=O)C1CCN(Cc2cccc(F)c2)CC1
inhibition: -7.02% (inactive)

COc1ccc(S(=O)(=O)NNC(=O)c2cccs2)cc1
inhibition: -2.33% (inactive)

O=c1[nH]c2ccccc2c(O)c1-c1ccccc1[N+](=O)[O-]
inhibition: -7.29% (inactive)

COc1cc(C(=O)Nc2c(C(=O)O)[nH]c3ccccc23)cc(OC)c1OC
inhibition: -6.62% (inactive)

O=C(O)c1[nH]c2ccc([N+](=O)[O-])cc2c1-c1ccccc1
inhibition: 10.3% (inactive)

COc1ccc(S(=O)(=O)Nc2c(C(=O)O)[nH]c3ccccc23)cc1OC
inhibition: 1.6% (inactive)

CSc1nsc(SCC(=O)Nc2ccc(NC(C)=O)cc2)n1
inhibition: 2.42% (inactive)

COc1ccccc1CNS(=O)(=O)c1cccc2nsnc12
inhibition: 3.22% (inactive)

Cc1ccc(NC(=O)CSCC(=O)NCc2cccc(C(F)(F)F)c2)cc1
inhibition: 0.73% (inactive)

O=C(CSc1nc(O)c(C(c2ccccc2)c2ccccc2)c(=O)[nH]1)N1CCOCC1
inhibition: -5.31% (inactive)

Cc1ccccc1-n1cnnc1SCC(=O)Nc1cccnc1Cl
inhibition: 2.99% (inactive)

CCCCOC(=O)c1ccc(NC(=O)C(=O)NCc2cccnc2)cc1
inhibition: -1.56% (inactive)

N=C1C(c2nc3ccccc3s2)=C(O)CN1Cc1ccco1
inhibition: -1.36% (inactive)

Nc1nc(CSC(=S)N2CCOCC2)nc(Nc2ccccc2)n1
inhibition: 1.28% (inactive)

Cc1ccc(CNC(=O)C2CCC(=O)N2C(C)C)cc1 (centres undefined)
inhibition: -1.99% (inactive)

COc1cc(/C=C2\SC(=O)N(c3ccccc3Cl)C2=O)cc([N+](=O)[O-])c1O
inhibition: -6.99% (inactive)

O=C(NN1C(=O)/C(=C/c2ccc(O)c([N+](=O)[O-])c2)SC1=S)c1ccccc1Cl
inhibition: -3.59% (inactive)

CCc1cccc(N(C(=O)c2csnn2)C(C(=O)NC(C)(C)C)c2ccccn2)c1 (centres undefined)
inhibition: -5.18% (inactive)

CCC(C)NC(=O)Nc1ccccc1C (centres undefined)
inhibition: -2.79% (inactive)

CCC(=O)c1ccc(OCC(O)CN2CCN(S(=O)(=O)N3CCCCC3)CC2)cc1 (centres undefined)
inhibition: 5.46% (inactive)

O=c1oc2ccccc2c2c1C(O)CO2 (centres undefined)
inhibition: -7.16% (inactive)

Cc1c(O)c2ccccc2oc1=O
inhibition: -7.95% (inactive)

OCC1OC2C(NC(=S)N2c2ccccc2)C(O)C1O (centres undefined)
inhibition: 0.77% (inactive)

COc1ccc(C(c2c(C)[nH][nH]c2=O)c2c(C)[nH][nH]c2=O)cc1Br
inhibition: -3.47% (inactive)

Nc1ccccc1O
inhibition: -6.55% (inactive)

Oc1ccccc1O
inhibition: 0.73% (inactive)

O=C(Nc1ccc2c(c1)OCO2)N1CCN(Cc2ccco2)CC1
inhibition: 0% (inactive)

COc1ccc(OC)c(N2C(=O)CCCC2=O)c1
inhibition: -1.93% (inactive)

COc1ccc(NCc2ccc([N+](=O)[O-])s2)c(OC)c1
inhibition: 7.28% (inactive)

COc1ccc(N2C(=O)/C(=C/c3ccc([N+](=O)[O-])cc3)N=C2C)c(OC)c1
inhibition: -3.69% (inactive)

COc1ccc(OC)c(N2C(=O)c3cccnc3C2=O)c1
inhibition: 0.65% (inactive) | inhibition [1]: 1.22%
